Measured values: PubChem BioAssay (NCI)
This is part of a sample that, as a whole, favours compounds with a hit. Of some 83,000 tested, about 20% had one in any assay.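 Interpretation: 100, growth as untreated; towards 0, rising growth inhibition; 0, no net growth; 0 to -100, cell death. Compounds scoring below 10 were considered active.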 The source made the active and inactive calls.

What was measured:
Test in all cases: NCI-60 one-dose screen, 48 h (100 = growth as untreated, 0 = no growth, -100 = all killed)
Settings in all cases: 10 µM unless noted
[1] = tested on: HCT-15 colon
[2] = tested on: HT29 colon
[3] = tested on: SNB-75 CNS
[4] = tested on: SNB-19 CNS
[5] = tested on: U251 CNS
[6] = tested on: PC-3 prostate
[7] = tested on: SK-MEL-5 melanoma
[8] = tested on: UACC-62 melanoma
[9] = tested on: LOX IMVI melanoma
[10] = tested on: SK-MEL-28 melanoma
[11] = tested on: SK-MEL-2 melanoma
[12] = tested on: EKVX NSCLC
[13] = tested on: SN12C renal
[14] = tested on: UO-31 renal
[15] = tested on: TK-10 renal
[16] = tested on: CAKI-1 renal
[17] = tested on: A498 renal
[18] = tested on: CCRF-CEM leukemia
[19] = tested on: MOLT-4 leukemia
[20] = tested on: ACHN renal

Measured: growth

CCOC(=O)CC/C(C)=N\Nc1ccc([N+](=O)[O-])cc1
inactive: [1] 35.8% | [2] 52.9% | [3] 93% | [4] 95.5% | [5] 69.1% | [6] 49.7% | [7] 54.3% | [8] 23.5% | [9] 17.1% | [10] 99.9% | [11] 58.8% | [12] 51.9% | [13] 77.6% | [14] 30.3% | [15] 58.2% | [16] 40.6% | [17] 85.1% | [18] 41.7% | [19] 35.4%

COc1ccc(N=C2NN=C(c3ccc(F)cc3)CS2)cc1OC
inactive: [1] 96.5% | [2] 100% | [3] 123% | [4] 94.3% | [5] 87.4% | [6] 93.2% | [7] 86.8% | [8] 86.6% | [9] 85.5% | [10] 114% | [11] 66.4% | [12] 99% | [13] 98.1% | [14] 44.2% | [15] 89.8% | [16] 84.9% | [17] 86.1% | [18] 81.8% | [19] 73.4%

Cc1ccc2nc(-c3c(N)n[nH]c3CCCO)[nH]c(=O)c2c1
inactive: [1] 106% | [2] 104% | [3] 91% | [4] 106% | [5] 105% | [6] 92.3% | [7] 105% | [8] 100% | [9] 101% | [10] 115% | [11] 108% | [12] 103% | [13] 104% | [14] 63.9% | [15] 109% | [16] 112% | [17] 100% | [18] 91.8% | [19] 95.7%

COc1cc(C2CC(c3c(C)[n+]([O-])c4ccccc4[n+]3[O-])=NN2)cc(OC)c1OC (centres undefined)
inactive: [1] 97.3% | [2] 120% | [3] 99.4% | [4] 101% | [5] 99.6% | [6] 102% | [7] 96% | [8] 105% | [9] 98% | [10] 116% | [11] 96.4% | [12] 123% | [13] 94.4% | [14] 94.6% | [15] 122% | [16] 106% | [17] 97.5% | [18] 87.5% | [19] 94.4%

CC(C)C(C(=O)CCN(C)C)c1ccc(Cl)cc1 (centres undefined)
inactive: [1] 92.6% | [2] 106% | [3] 87.8% | [4] 95.1% | [5] 83.7% | [6] 86.9% | [7] 102% | [8] 89.7% | [9] 98.5% | [10] 107% | [11] 98.4% | [12] 103% | [13] 95.4% | [14] 93.3% | [15] 101% | [20] 101% | [16] 102% | [18] 90.6% | [19] 76.5%

COc1cc(C(=O)CCCl)ccc1O
inactive: [1] 95.2% | [2] 112% | [3] 85.8% | [4] 101% | [5] 103% | [6] 95% | [7] 103% | [8] 97.4% | [9] 90.5% | [10] 107% | [11] 114% | [12] 93.7% | [13] 95.6% | [14] 90.9% | [15] 109% | [16] 90.2% | [17] 106% | [18] 106% | [19] 99.5%

CCOC(=O)[C@H](CSSc1ncnc2cc[nH]c12)NC(=O)[C@@H](C)c1ccc2cc(OC)ccc2c1
inactive: [1] 19.6% | [2] 15.7% | [3] 50.1% | [4] 91.8% | [5] 35.6% | [6] 36.3% | [7] 45% | [9] 10.3% | [10] 69.2% | [11] 23% | [13] 29.8% | [14] 13.4% | [15] 13.8% | [20] 24.9% | [16] 16% | [17] 49.9% | [18] 12.7%
active: [8] 7.27% | [19] 3.42%

Nc1c(C(=O)Nc2c(Cl)cccc2Cl)sc2nc3c(cc12)CCCCC3
inactive: [1] 32.5% | [2] 34.1% | [3] 26.7% | [4] 68.5% | [5] 66.7% | [6] 70.6% | [7] 66.3% | [8] 29% | [9] 58.6% | [10] 59.2% | [11] 62.8% | [13] 61.7% | [14] 63.9% | [15] 69% | [20] 58.5% | [16] 69.4% | [17] 30% | [18] 43.7% | [19] 54.4%

COc1cc(/C=C/C(=O)c2ccc(NC(=O)CN3CCN(c4cc5c(cc4F)c(=O)c(C(=O)O)cn5C4CC4)CC3)cc2)cc(OC)c1OC
active: [2] -3.37% | [5] -55.8% | [7] -42.9% | [8] -23.5% | [9] -54.7% | [14] 2.96% | [17] -43.8% | [18] -13.7% | [19] -1.1%
inactive: [1] 18.2% | [3] 76.6% | [4] 34.9% | [6] 21.5% | [10] 34% | [11] 30% | [13] 10.3% | [15] 19.1% | [20] 10.8% | [16] 57.2%

COc1ccc(C2CC(c3cccs3)=NN2c2ccc(S(=O)(=O)NC(=O)NCc3cccc(OC)c3)cc2)cc1 (centres undefined)
inactive: [1] 102% | [2] 120% | [3] 99.9% | [4] 103% | [5] 98.1% | [6] 96.3% | [7] 50% | [8] 31% | [9] 96.8% | [10] 48.3% | [11] 57.6% | [13] 112% | [14] 87.2% | [15] 96% | [20] 93.2% | [16] 94.7% | [17] 102% | [18] 88.1% | [19] 94.7%

COC1=CC(c2ccc[nH]2)=N/C1=C\c1[nH]c(C)c(C(=O)CCCCC(=O)NCc2ccccc2)c1C
active: [1] -19.5% | [2] -49% | [6] -13.9% | [9] -56.3% | [16] -9.17%
inactive: [3] 21.7% | [4] 77.1% | [5] 10.6% | [7] 43.9% | [8] 89.4% | [10] 140% | [11] 97.1% | [13] 44.9% | [14] 13.9% | [15] 45.8% | [20] 50.2% | [17] 89.1% | [18] 39.2% | [19] 70.1%

COc1ccc(/C=N/NC(=O)Cn2c(Cc3cccc4ccccc34)nc3ccccc32)cc1
inactive: [1] 95.7% | [2] 108% | [3] 102% | [4] 92.2% | [5] 99.7% | [6] 83.2% | [7] 96.1% | [8] 87.7% | [9] 88.3% | [10] 109% | [11] 99.5% | [13] 93.1% | [14] 72.1% | [15] 105% | [20] 107% | [16] 83.8% | [17] 85.5% | [18] 91% | [19] 69.5%

COc1cc(-c2cc(/C=C3\CCCCC3=O)[nH]n2)cc(OC)c1OC
inactive: [1] 94.1% | [2] 100% | [3] 85.8% | [4] 97.5% | [5] 92.2% | [6] 89.2% | [7] 92.8% | [8] 106% | [9] 93.8% | [10] 114% | [11] 94.7% | [13] 93.8% | [14] 80.8% | [15] 112% | [20] 98.7% | [16] 91.2% | [17] 95.2% | [18] 69.5% | [19] 82%

Cc1cc(Nc2nc(C(=O)Nc3ccccc3)nc3ccccc23)n[nH]1
inactive: [1] 29.5% | [2] 84.7% | [4] 97.3% | [5] 72.5% | [6] 51.2% | [7] 59.2% | [8] 59.9% | [9] 54% | [10] 69.5% | [11] 45.3% | [13] 63% | [14] 37.3% | [15] 58.8% | [20] 39.9% | [16] 24% | [18] 38.1% | [19] 55.4%
active: [3] -0.848% | [17] -1.3%

CC(=O)Nc1ccc(S(=O)(=O)NC(CCC(=O)Nc2ccc(Cl)cc2)C(=O)O)cc1 (centres undefined)
inactive: [1] 98.9% | [2] 106% | [3] 69.2% | [4] 100% | [5] 90.6% | [6] 97.5% | [7] 97.7% | [8] 67.5% | [9] 81.1% | [10] 94.4% | [11] 107% | [13] 102% | [14] 62.1% | [15] 95.8% | [20] 75.7% | [16] 83% | [17] 58.3% | [18] 88% | [19] 110%

COc1cc(/C=C2\C=C(c3ccc(F)cc3)N(Cc3ccccc3)C2=O)cc(OC)c1OC
inactive: [1] 53.6% | [2] 78.9% | [3] 70.8% | [4] 79% | [5] 48.8% | [6] 32.7% | [7] 36.1% | [8] 71.6% | [9] 65.3% | [10] 94.2% | [11] 93.1% | [13] 65.7% | [14] 45.9% | [15] 90.3% | [20] 73.1% | [16] 63.3% | [17] 57.4% | [18] 62% | [19] 25.9%
